Screens as filed in PubChem BioAssay.
Sampled rows, rich in hits. Any-hit rate of the full collection: about 2.3%.
MCL1 BIM primary: disrupts human MCL1 binding to BIM-BH3 peptide. GST-MCL1 / FITC-Bim-BH3 fluorescence polarization. inhibition, % at 10.9 µM. Q07820. AID 2057. 320,000 compounds, 0.68% hits;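 active = inhibition above the mean inhibition of all tested compounds plus 3 SD, set per campaign, cut at about 40% in these data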;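 note: 0% = DMSO wells and 100% = unlabeled Bim-BH3 peptide control; higher means more loss of mP so more displacement of Bim peptide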
Target sequence (Q07820 whole entry, looked up): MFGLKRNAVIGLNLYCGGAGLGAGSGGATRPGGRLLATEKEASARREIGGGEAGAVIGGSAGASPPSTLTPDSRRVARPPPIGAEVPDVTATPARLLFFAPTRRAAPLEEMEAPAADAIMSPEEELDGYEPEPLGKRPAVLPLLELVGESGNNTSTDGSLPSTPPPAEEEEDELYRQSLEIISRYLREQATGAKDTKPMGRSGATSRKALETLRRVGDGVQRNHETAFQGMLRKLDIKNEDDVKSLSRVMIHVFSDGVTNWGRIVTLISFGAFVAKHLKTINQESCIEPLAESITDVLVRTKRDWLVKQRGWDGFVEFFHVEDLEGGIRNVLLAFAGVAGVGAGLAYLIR
GLD-1 TGE inh: GLD-1-TGE RNA interaction inhibition (C. elegans); purified GLD-1 + fluorescein TGE RNA, fluorescence polarization; Q17339; 320,000 compounds, 0.44% hits; inhibition, % at 5.96 µM;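 active = percent inhibition above a per-plate cutoff, the plate mean of test compounds plus 3 SD, cut at about 30% in these data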;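 note: 0% = DMSO wells with GLD-1 and probe and 100% = wells lacking GLD-1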
BCLXL inh: blocks human Bcl-xL binding to Bim BH3 peptide | Q07817 | GST-Bcl-xL / FITC-Bim BH3 peptide fluorescence polarization | inhibition, % at 10.9 µM | 320,000 compounds, 0.7% hits;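 active = inhibition above the mean of all tested compounds plus 3 SD, cutoff set per campaign, cut at about 30% in these data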;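 note: 0% = DMSO wells and 100% = unlabeled Bim-BH3 peptide competitor; inhibitors lower millipolarization by displacing the labeled peptide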
Target sequence (Q07817 whole entry, looked up): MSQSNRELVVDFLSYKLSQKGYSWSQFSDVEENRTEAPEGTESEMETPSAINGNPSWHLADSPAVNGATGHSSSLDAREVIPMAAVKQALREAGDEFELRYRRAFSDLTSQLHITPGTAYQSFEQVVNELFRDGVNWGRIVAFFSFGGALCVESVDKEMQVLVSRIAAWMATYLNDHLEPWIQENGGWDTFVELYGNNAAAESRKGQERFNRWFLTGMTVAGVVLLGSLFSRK
Mcl1-Bid inh: disrupts binding of human Mcl-1 to Bid peptide; inhibition, % at 21.7 µM; TR-FRET Mcl-1/Bid-Dy647 peptide binding, 1536-well; 220,000 compounds, 0.97% hits; Q07820;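 active = compounds that cut the binding signal by more than half at the single screening dose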;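 note: His-tagged Mcl-1 with europium anti-His antibody binding Bid BH3 peptide; 0% = Mcl-1 plus peptide wells and 100% = peptide-only wells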
Mcl-1 Bim block: inhibitors of Bim-Mcl-1 interaction, human. Q07820. Bead-based flow cytometry, Bim peptide-Mcl-1 binding. inhibition, % at 10 µM. 190,000 compounds, 0.1% hits; in the data active = inhibition above about 40%;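 note: 0% = no compound tracer wells and 100% = peptide blocker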
Mcl1 Noxa PPI: disrupts binding of human Mcl-1 to Noxa peptide. TR-FRET Mcl-1/Noxa peptide binding, 2 h. AID 1022. inhibition, % at 21.7 µM. 220,000 compounds, 1.5% hits;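 active = compounds that cut the protein-peptide binding signal by more than 50% relative to plate controls in a single-dose test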;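 note: His-tagged Mcl-1 with rhodamine Noxa BH3 peptide and terbium anti-His antibody; 0% = Mcl-1 plus Noxa peptide wells and 100% = peptide-only wells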
Active calls of the source: *.

`COc1ccc(N2C(=O)NC(=O)/C(=C\c3cn(C)c4ccccc34)C2=O)cc1` gave MCL1 BIM primary 5, GLD-1 TGE inh -10 and BCLXL inh 34*.
Screening COc1ccc(CN2C(=O)NC(=O)/C(=C\c3ccco3)C2=O)cc1 returned MCL1 BIM primary -21, GLD-1 TGE inh -53, BCLXL inh -30, Mcl1-Bid inh -76, Mcl-1 Bim block 4 and Mcl1 Noxa PPI 12.
COC(=O)C1=Nc2ccccc2/C1=C\c1c(O)n(-c2ccc(Br)cc2)c(=O)[nH]c1=O was read as MCL1 BIM primary -19, GLD-1 TGE inh -11, BCLXL inh -14, Mcl1-Bid inh -31, Mcl-1 Bim block 0 and Mcl1 Noxa PPI 77*.
Screening COc1ccc(OC)c(-n2c(O)c(/C=C3\C(C)=Nc4ccccc43)c(=O)[nH]c2=O)c1 returned MCL1 BIM primary -19, GLD-1 TGE inh -15, BCLXL inh -9, Mcl1-Bid inh -73 and Mcl1 Noxa PPI 1.
`CCC(C)N1C(=O)NC(=O)C2(Cc3c(ccc4ccccc34)N(C)C2)C1=O` (stereo unspecified) gave MCL1 BIM primary 13, GLD-1 TGE inh 5, BCLXL inh 8, Mcl1-Bid inh -105, Mcl-1 Bim block 2 and Mcl1 Noxa PPI 59*.
CCOC(=O)c1c(-n2c(C)cc(C=C3C(=O)NC(=S)NC3=O)c2C)sc2c1CCCC2 was read as MCL1 BIM primary -24, GLD-1 TGE inh 2, BCLXL inh -6, Mcl1-Bid inh 38, Mcl-1 Bim block -5 and Mcl1 Noxa PPI 80*.
OC(CN1CCOCC1)c1csc2ccccc12 (stereo unspecified) was read as MCL1 BIM primary 10, GLD-1 TGE inh 2 and BCLXL inh 4.
COC(=O)C1=Nc2ccccc2/C1=C\c1c(O)n(-c2ccc(OC)cc2)c(=O)[nH]c1=O was read as MCL1 BIM primary -6, GLD-1 TGE inh -4, BCLXL inh -3, Mcl1-Bid inh -27, Mcl-1 Bim block 1 and Mcl1 Noxa PPI 53*.
`COc1ccc2c(c1)CC1(CN2C)C(=O)NC(=O)N(CCc2ccccc2)C1=O` (stereo unspecified) gave MCL1 BIM primary 21, GLD-1 TGE inh 9, BCLXL inh 20, Mcl1-Bid inh -13, Mcl-1 Bim block -3 and Mcl1 Noxa PPI 31.
`COc1ccc(/C=C2/C(=O)NC(=O)N(c3ccccc3)C2=O)cc1CN1C(=O)c2ccccc2C1=O` gave MCL1 BIM primary -11, GLD-1 TGE inh -4, BCLXL inh -5, Mcl1-Bid inh -149 and Mcl1 Noxa PPI -12.
For COc1cc(OC)c(OC)cc1/C=C1/C(=O)NC(=O)N(Cc2ccccc2)C1=O the results were MCL1 BIM primary -18, GLD-1 TGE inh -10, BCLXL inh -17, Mcl1-Bid inh -33 and Mcl1 Noxa PPI 8.
`CN(C)[C@@H]1C(=O)C(C(N)=O)=C(O)[C@@]2(O)C(=O)C3=C(O)c4c(O)cccc4[C@@](C)(O)[C@H]3[C@H](O)[C@@H]12` gave MCL1 BIM primary active, GLD-1 TGE inh 93*, BCLXL inh 153*, Mcl1-Bid inh 72*, Mcl-1 Bim block 3 and Mcl1 Noxa PPI 111*.
For CN1CCC(N(C)c2nc(-c3ccccc3)nc3ccccc23)CC1 the results were MCL1 BIM primary 2, GLD-1 TGE inh 8, BCLXL inh 4, Mcl1-Bid inh 5, Mcl-1 Bim block 0 and Mcl1 Noxa PPI 52*.
Screening COc1ccccc1CNC(=O)CCC(=O)N1C[C@H]2C[C@@H](C1)c1cccc(=O)n1C2 returned MCL1 BIM primary -4, GLD-1 TGE inh 4 and BCLXL inh -2.
`Cc1ccc(S(=O)(=O)N2CN3CCN(C3)C2)cc1` gave MCL1 BIM primary 5, GLD-1 TGE inh 6, BCLXL inh 3, Mcl1-Bid inh 79*, Mcl-1 Bim block -4 and Mcl1 Noxa PPI 11.
Screening CCOC(=O)C1(CCc2ccccc2)CCN(CC(O)CO)CC1 (stereo unspecified) returned MCL1 BIM primary 13, GLD-1 TGE inh 6 and BCLXL inh 0.
Screening Cc1nc2c(c(=O)[nH]1)C(c1ccccc1Cl)c1c(c3ccccc3oc1=O)O2 (stereo unspecified) returned MCL1 BIM primary -1, GLD-1 TGE inh 3, BCLXL inh 7, Mcl1-Bid inh -4 and Mcl1 Noxa PPI 2.
C[N+]1(C)C2CC(OC(=O)C(CO)c3ccccc3)CC1C1OC12 (stereo unspecified) was read as MCL1 BIM primary -8, GLD-1 TGE inh 5 and BCLXL inh 0.
Screening COc1ccc(N2C(=O)/C(=C/C=C/c3ccccc3[N+](=O)[O-])C(=O)NC2=S)cc1 returned Mcl1-Bid inh 83*, Mcl-1 Bim block -1 and Mcl1 Noxa PPI 89*.
O=c1[nH]c(=S)[nH]c(O)c1N=Nc1ccc(S(=O)(=O)N2CCc3ccccc32)cc1 was read as MCL1 BIM primary 16, GLD-1 TGE inh -13, BCLXL inh 4, Mcl1-Bid inh -35, Mcl-1 Bim block -5 and Mcl1 Noxa PPI 56*.
For CCOC(=O)c1c(-n2c(C)cc(/C=C3/C(=O)NC(=O)N(CC)C3=O)c2C)sc2c1CCCC2 the results were MCL1 BIM primary -2, GLD-1 TGE inh 12 and BCLXL inh 3.
For O=C1NC(=S)N(Cc2ccco2)C(=O)/C1=C\c1cccs1 the results were Mcl1-Bid inh 97*, Mcl-1 Bim block 2 and Mcl1 Noxa PPI 97*.
`CN(C)c1ccc(NC(=O)CN2C(=O)CN=C(c3ccccc3)c3cc(Cl)ccc32)cc1` gave MCL1 BIM primary -5, GLD-1 TGE inh 4, BCLXL inh 3, Mcl1-Bid inh 2, Mcl-1 Bim block -3 and Mcl1 Noxa PPI 78*.
Cc1ccc(N2C(=O)NC(=O)/C(=C/c3cnc(-c4ccccc4)nc3)C2=O)cc1C was read as MCL1 BIM primary -10, GLD-1 TGE inh -27, BCLXL inh -9, Mcl1-Bid inh 20, Mcl-1 Bim block -1 and Mcl1 Noxa PPI 75*.
COc1ccc(N2C(=O)NC(=O)/C(=C/c3ccc([N+](=O)[O-])s3)C2=O)cc1 was read as MCL1 BIM primary 33, GLD-1 TGE inh 0, BCLXL inh 15, Mcl1-Bid inh -11 and Mcl1 Noxa PPI 51*.
`CCN1C(=O)C(=C/C=C/c2ccco2)C(=O)N(CC)C1=S` gave MCL1 BIM primary -31, GLD-1 TGE inh -8, BCLXL inh 10, Mcl1-Bid inh 47, Mcl-1 Bim block -11 and Mcl1 Noxa PPI 73*.
Screening COc1ccc(/C=C2/C(=O)NC(=S)N(C3CC3)C2=O)cc1CN1C(=O)c2ccccc2C1=O returned MCL1 BIM primary 36, GLD-1 TGE inh 6, BCLXL inh 14, Mcl1-Bid inh 46, Mcl-1 Bim block 6 and Mcl1 Noxa PPI 95*.
Screening COc1ccc(N2C(=O)/C(=C/c3cccs3)C(=O)NC2=S)cc1 returned MCL1 BIM primary 5, GLD-1 TGE inh -6, BCLXL inh 4, Mcl1-Bid inh 44 and Mcl1 Noxa PPI 62*.
